V-ATPase pHluor: regulators of yeast V-ATPase proton pumping, primary screen, pHLuorin cytosolic pH fluorescence; response, % at 10 µM; S. cerevisiae; AID 504577, 2011; 0.37% of 350,000 active; in the data active = response mostly above about 7.3%, no sharp cut-off; inactive = mostly below about 5.4%; note: actives read high
NALP1 inh: NALP1 inflammasome inhibitors in reconstituted yeast, colorimetric, S. cerevisiae, triplicate retest. S. cerevisiae NALP1/ASC/caspase-1 growth, X-gal OD620, 72 h. inhibition, % at 10 µM. 0.61% of 280,000 active. AID 2071, 2009; in the data active = inhibition mostly above about 24%, no sharp cut-off; inactive = mostly below about 32%
NALP3 yeast inh: NALP3 inflammasome inhibitors in reconstituted yeast, primary screen, luminescence, uHTS | AID 2825, 2010 | 0.39% of 330,000 active | inhibition, % at 10 µM | Yeast reconstituted NLRP3/ASC/caspase-1, beta-gal luminescence, 24 h;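 active = inhibition of 50% or more; inactive = inhibition below 50%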;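 note: plate controls were induced DMSO wells for no effect and uninduced yeast grown without galactose for full effect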
TIM10 inh: growth inhibitors of isogenic TIM10 control yeast, primary screen, counter-screen for tim10-1 yeast inhibitor project, luminescence, uHTS; inhibition, % at 10 µM; AID 463195, 2010; S. cerevisiae TIM10 strain growth, BacTiter-Glo luminescence, 24 h; 1.4% of 330,000 active;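 active = inhibition of 40% or more at the single tested concentration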;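 note: wild-type TIM10 isogenic control strain grown at permissive 25 °C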
tim23-1 inh: growth inhibitors of tim23-1 mutant yeast, primary screen, luminescence, uHTS; inhibition, % at 20 µM; AID 463212, 2010; 1.3% of 330,000 active; S. cerevisiae tim23-1 growth, BacTiter-Glo luminescence, 24 h;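 active = growth inhibition of the mutant yeast at or above 50%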;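 note: temperature-sensitive mutant grown at 25 °C; plate controls were DMSO-treated mutant yeast for no effect and medium wells lacking yeast for full effect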
tim10-1 inh: growth inhibitors of tim10-1 mutant yeast, primary screen, luminescence, uHTS | S. cerevisiae tim10-1 ts strain growth, BacTiter-Glo, 24 h | inhibition, % at 20 µM | 2.2% of 330,000 active;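 active = inhibition of at least 40%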;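 note: mutant grown at 25 °C; 0% = DMSO wells with yeast and 100% = wells holding no yeast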
* = called active by the depositor; nt = no result shown. Shown are actives, neighbours in structure and some others; about 4.2% of the full set was active somewhere.

SMILES	V-ATPase pHluor	NALP1 inh	NALP3 yeast inh	TIM10 inh	tim23-1 inh	tim10-1 inh
COC(=O)c1scc(C)c1N/N=C(\C)c1ccc(F)cc1	3	42*	6	6	-1	3
COc1ccc2occ(C(=O)c3ccccc3)c2c1	-1	22	4	5	16	16
CC1=C(C(=O)OCC2CCCO2)C(c2ccc(F)cc2)NC(=O)N1 (stereo unspecified)	-2	41*	3	9	4	1
O=C1CC(Sc2ncccn2)C(=O)N1c1ccccc1 (stereo unspecified)	1	8	3	10	22	20
O=S(=O)(CC(CN1CCCC1)N1CCCC1)c1ccc2ccccc2c1 (stereo unspecified)	0	52*	41	4	-18	30
Cc1nc(N)[nH]c(=O)c1CC(=O)OCCCl	-2	13	-4	1	1	1
COc1ccc(-c2csc3ncnc(NCCN4CCOCC4)c23)cc1	-4	-4	10	11	25	19
Cc1cccc(C)c1NC(=O)CN(C)C(=O)Cn1c(=O)cnc2ccccc21	-4	30*	4	-1	-11	-10
N=c1c2c(-c3ccccc3)c(-c3ccccc3)n(Cc3ccccc3)c2ncn1CCCn1ccnc1	-2	30*	21	5	1	0
O=C1/C(=C/c2cccnc2)CCC/C1=C\c1cccnc1	nt	78*	nt	nt	nt	nt
O=C(CNS(=O)(=O)c1c(F)cc(F)cc1Br)OCC(=O)N1CCCC1=O	13*	nt	18	7	5	-5
Cc1ccc(CNC(=O)C2CCCN(c3nc4ccccc4o3)C2)cc1 (stereo unspecified)	3	30	21	-9	-7	1
O=C(Nc1ccccc1)c1ccccc1N=Cc1ccccc1O	-2	27	17	4	12	-5
Cc1ccc(S(=O)(=O)NC(=O)Nc2ccc(OC(F)F)cc2)cc1	2	36*	9	2	6	4
CCn1cnc2c(cnn2-c2ccccc2)c1=O	-2	36*	19	-13	3	25
COCCN(C(=O)COC(=O)c1ccc(C)o1)c1c(N)n(Cc2ccccc2)c(=O)[nH]c1=O	3	nt	11	3	-11	-2
O=C(/C=C/c1ccccc1)NCCC1=CCCCC1	-2	51*	32	23	25	6
O=C(CCC1CCCC1)c1c(O)c2ccccc2oc1=O	-4	40*	35	-26	1	-13
CCCCn1c(SCC(=O)N2CCC(C)CC2)nc2cc(S(N)(=O)=O)ccc21	14*	13	-2	-3	8	16
COCCN1CN=C(Nc2nc(C)c3ccc(C)cc3n2)NC1	nt	20	nt	nt	nt	nt
Cc1ccc(C(=O)c2ccc([N+](=O)[O-])cc2)cc1	-6	18	7	-3	10	12
N/C(CSc1ncccc1C(F)(F)F)=N\O	-1	3	-17	-7	3	-5
Cc1ccc(S(=O)(=O)ON2C(=O)c3ccccc3C2=O)c(C)c1	8.1*	20	nt	nt	nt	nt
COc1ccc(Br)cc1C(=O)Nc1cccc(C)c1	1	6	28	-11	4	4
CC(C)c1ccc(N(C(=O)CNC(=O)c2ccco2)C(C(=O)NC2CCCC2)c2ccncc2)cc1 (stereo unspecified)	-2	-11	-2	-8	23	22
SMILES	V-ATPase pHluor	NALP1 inh	NALP3 yeast inh	TIM10 inh	tim23-1 inh	tim10-1 inh
O=C(COC(=O)/C=C/c1ccc(C(F)(F)F)cc1)NC1CC1	1	nt	21	2	9	11
O=[N+]([O-])c1ccc(Nc2ccccn2)c([N+](=O)[O-])c1	0	26*	30	6	2	0
O=C(Nc1cccc(NC(=O)c2ccc(-c3ccc(Br)cc3)o2)c1)c1ccccc1	3	4	10	-40	-10	1
COc1ccc(/C=C2\SC(=O)N(CCNC(=O)Cn3cnnn3)C2=O)cc1	-1	6	-7	-349	-167	-124
Cc1cccc(-c2nnc(SCC(=O)NC3CC3)n2C)c1	-1	28*	11	-2	1	-8
CCCCCn1c(=O)[nH]c2cc(C(=O)NCCCN3CCC(C)CC3)ccc2c1=O	0	32*	-8	-14	3	13
CC/C(=N\NS(C)(=O)=O)c1ccccc1	nt	44*	-5	10	-26	18
CN1CCN(C2=C(NS(=O)(=O)c3cccs3)C(=O)c3ccccc3C2=O)CC1	-2	nt	0	-5	6	28
COC(=O)C(O)(NC(=O)NC(C)=O)C(F)(F)F (stereo unspecified)	14*	-15	4	6	8	9
CC(NCCC(c1ccccc1)c1ccccc1)c1ccccc1 (stereo unspecified)	2	54*	33	16	9	30
CCc1c(C)nc(SCC(=O)c2ccc(C)c(C)c2)[nH]c1=O	-4	3	9	-24	6	-19
CCOC(=O)NC(=O)/C(C#N)=N/Nc1ccc(F)cc1	0	38*	4	14	6	14
CC(=O)N1CCN(C(=S)c2ccc(N(C)C)cc2)CC1	1	-13	1	10	9	17
O=C1C2CCCN2C(c2ccc(F)c(F)c2)N1c1cccc(Cl)c1 (stereo unspecified)	-5	44*	-3	-3	10	7
COc1ccc(F)cc1CN1CCN(C(=O)c2ccc(S(=O)(=O)N3CCCCCC3)cc2)CC1	1	nt	nt	nt	nt	nt
COC(=O)c1ccccc1NC(=O)CSc1nc(N)cc(N)n1	0	32*	6	-4	-14	-28
O=C(NCc1cccnc1)c1cccc(S(=O)(=O)N2CCOCC2)c1	15*	2	3	13	4	10
N#CCC(=O)N/N=C/c1cn(Cc2cccc3ccccc23)c2ccccc12	-1	41*	-4	6	-20	-5
COc1ccc(NS(=O)(=O)c2ccc3c(c2)CCC(=O)N3)c(OC)c1	19*	8	7	0	-7	0
O=S(=O)(Nc1cccc(-c2ccc3nncn3n2)c1)c1cccs1	-3	12	8	3	11	7
CCOc1ccc(NC(=O)c2ccccc2NC(=O)CN(C)CC(=O)Nc2ccc(C)cc2)cc1	0	-8	15	10	10	16
COc1cc(CNCc2ccncc2)ccc1OCC(N)=O	0	nt	nt	nt	nt	nt
C#CCOC(=O)c1ccc(-n2cncn2)nc1	-1	42*	10	1	3	5
Cc1ccc(NC(=O)CCn2c(=O)[nH]c3ccsc3c2=O)cc1C	2	9	19	9	23	14
